Experimental data as given in PubChem BioAssay (NCI).
The panel holds about 79,000 compounds, 15% with a hit somewhere; the sample as a whole holds those more often. Rule as the data show it: active = growth inhibition above about 70%; inactive = the rest.

Key:
[1] = NCI Yeast Anticancer Drug Screen. Data for the rad50 strain (AID 155);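 also: 0% = growth of vehicle-only cultures of the same strain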; conditions: S. cerevisiae rad50 strain growth inhibition; at 50.0 µM; active compounds read high
Outline: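 Vehicle-treated cultures provide the reference for the growth inhibition reported for compound-exposed, repair-deficient yeast.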

[2] = NCI Yeast Anticancer Drug Screen. Data for the mec2-1 strain (AID 157); conditions: S. cerevisiae mec2-1 strain, at 50.0 µM, active compounds read high
Outline: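 Vehicle-treated cultures served as reference for growth inhibition of compound-exposed mec2-1 yeast.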

[3] = NCI Yeast Anticancer Drug Screen. Data for the sgs1 mgt1 strain (AID 161);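 also: 0% = growth of cultures given vehicle only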; conditions: S. cerevisiae sgs1 mgt1 strain, at 50.0 µM, active compounds read high
Outline: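 Test agents were incubated with a DNA-repair-mutant yeast strain. Growth was then read and compared against vehicle-treated controls.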

[4] = NCI Yeast Anticancer Drug Screen. Data for the cln2 rad14 strain (AID 165);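 also: 0% = growth equal to vehicle treated cultures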; conditions: S. cerevisiae cln2 rad14 strain, at 50.0 µM, active compounds read high
Outline: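 Each compound was tested on cln2 rad14 yeast. Inhibition of growth was calculated against vehicle-exposed controls.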

[5] = NCI Yeast Anticancer Drug Screen. Data for the bub3 strain (AID 167); conditions: S. cerevisiae bub3 mutant strain, at 50.0 µM, active compounds read high
Outline: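 Mutant yeast screening strain plus compound; vehicle-treated cultures serve as the 0% inhibition reference.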

[6] = NCI Yeast Anticancer Drug Screen. Data for the mlh1 rad18 strain (AID 175); conditions: S. cerevisiae mlh1 rad18 strain growth inhibition; at 50.0 µM; active compounds read high
Outline: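 Vehicle-treated cultures served as the reference for growth inhibition in a yeast strain carrying DNA damage repair alterations exposed to each compound.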

Measured: growth inhibition

COc1ccc(Nc2ccnc3cc(Cl)ccc23)cc1CCN
inactive: [1] 4.65% | [2] 8.85% | [3] 24% | [4] 10.6% | [5] -5.9% | [6] -5.8%

Cn1c2c(c(=O)n(C)c1=O)C(=Nc1ccccc1)C(=O)N2
inactive: [1] 0.2% | [2] 9.25% | [3] 7.2% | [4] -38.3% | [5] 1.65% | [6] 14.3%

Oc1[nH]c2ccccc2c1N=NC1=NCCCCN1
inactive: [1] -33.2% | [2] -36.5% | [3] -6.65% | [4] 15.7% | [5] -3.35% | [6] -14.7%

C#CCC(C)(C)C(N)=O
inactive: [1] -10.7% | [2] -6.85% | [3] 3.4% | [4] -35.8% | [5] -6.05% | [6] -8.5%

O=C1CC(C2(O)C(=O)Nc3ccc([N+](=O)[O-])cc32)c2ccccc21 (stereo not drawn)
inactive: [1] -22% | [2] -19.1% | [3] -9.65% | [4] -5.4% | [5] 11.2% | [6] -39.4%

O=[N+]([O-])c1ccc(-n2cnc3c(Cl)ncnc32)cc1
inactive: [1] 1.2% | [2] 35.9% | [3] 14.6% | [4] -0.55% | [5] 28.4% | [6] 0.6%

C=C1C(=O)OC2C1C(OC(=O)/C(C)=C/C)CC(O)(CCl)C1C(O)C=C(C)C21O (stereo not drawn)
inactive: [1] 33.5% | [2] 14.6% | [3] 21.6% | [4] 20.8% | [5] 10.1% | [6] -51.1%

CCOC(=O)CN1C(=O)C(=O)N(c2ccc(OC)c3ccccc23)C1=O
inactive: [1] -46.1% | [2] -17.2% | [3] -54.7% | [4] -40% | [5] -1.3% | [6] -27.6%

O=C(Nc1ccc(CCc2ccc(NC(=O)C34CC5CC(CC(C5)C3)C4)cc2)cc1)C12CC3CC(CC(C3)C1)C2
inactive: [1] -9.65% | [2] -6.55% | [3] 13.8% | [4] -0.45% | [5] -0.25% | [6] 2.55%

COc1cc(OC)c2nccc(NCCCN(C)C)c2c1[N+](=O)[O-]
inactive: [1] 4.75% | [2] -22.4% | [3] 5.75% | [4] 21.6% | [5] -3.4% | [6] 4.75%

COC(=O)C1=C(c2ccccc2)c2ccc3ccccc3c2C1c1ccccc1 (stereo not drawn)
inactive: [1] 40.1% | [2] -8.25% | [3] 22.9% | [4] 12.4% | [5] 6.15% | [6] 25.2%

O=C1CCCCC1CC1(O)C(=O)NC2CCC(Br)CC21 (stereo not drawn)
inactive: [1] -11.6% | [2] -3.3% | [3] 21.6% | [4] 8.75% | [5] 18.7% | [6] 5.6%

O=S(=O)(Cc1cccs1)c1ncc(Br)cn1
inactive: [1] 9.25% | [2] 10.1% | [3] 7.9% | [4] 7.5% | [5] 11.8% | [6] 7.8%

Cn1nc(-c2ccccc2)c(C(=O)/C=C/c2ccc(F)cc2)c(N2CCOCC2)c1=O
inactive: [1] -34.9% | [2] -34% | [3] -54.8% | [4] 5.9% | [5] -21.6% | [6] -15.8%

CCCN(CCC)CCCCCCCCN
inactive: [1] 29.1% | [2] -13.2% | [3] -3.2% | [4] 12.8% | [5] -7.9% | [6] 16.2%

CC(=O)OCCc1ccccc1C#N
inactive: [1] 7.35% | [2] 9.05% | [3] 9.3% | [4] -11.1% | [5] -4.25% | [6] 11.9%

O=C1c2ccccc2C(=O)N1CCc1ccccn1
inactive: [1] 5.5% | [2] -6% | [3] 3.95% | [4] -27.1% | [5] -0.45% | [6] -22.9%

Cc1ccccc1-c1nc(/C=C2\C(=O)C=Cc3ccccc32)c(O)o1
inactive: [1] -17.3% | [2] -4.45% | [3] -1.1% | [4] 23.6% | [5] -2.55% | [6] -1.6%

O=C(NN1C(=O)CSC1c1ccc(F)cc1)c1ccncc1 (stereo not drawn)
inactive: [1] -4.2% | [2] 1.1% | [3] 4.15% | [4] -6.75% | [5] 7.95% | [6] 11.8%

Clc1ccc2nc(/C=C/c3ccccc3)cnc2c1
inactive: [1] 14.6% | [2] 11.2% | [3] 13.3% | [4] 8.9% | [5] 14.1% | [6] 22.5%

C/C(=N/O)c1c[n+]([O-])ccn1
inactive: [1] -3.9% | [2] -3.15% | [3] -7.9% | [4] -31.2% | [5] 4.7% | [6] -0.5%

CCCCCCOC(=O)/C=C1/OC(=O)c2ccccc21
inactive: [1] -12.2% | [2] -15.5% | [3] 2.15% | [4] -60.5% | [5] 11.4% | [6] -16.4%

CN(C)C1Cc2ccccc2C1OC(=O)c1ccccc1 (stereo not drawn)
inactive: [1] 27% | [2] 20.2% | [3] 11% | [4] 22.1% | [5] 14.6% | [6] 37.1%

Cc1c(Br)cc(C(=O)O)c(O)c1Br
inactive: [1] -4.95% | [2] 2.05% | [3] 19.6% | [4] -29.2% | [5] -26.6% | [6] 3.05%

Cc1cc(S(=O)(=O)Nc2n[nH]c(Nc3ccccc3)n2)c(S)cc1Cl
inactive: [1] -3.5% | [2] 9% | [3] -13.8% | [4] 9.6% | [5] 12.9% | [6] 19.6%

CCC(C(=O)c1ccccc1)c1cccc2c1N(C(C)=O)CC2 (stereo not drawn)
inactive: [1] 0.05% | [2] 6.9% | [3] -7.5% | [4] -5.6% | [5] 11.2% | [6] 20.1%

O=C1NC(=O)C(=NC2C(=O)NC(=O)NC2=O)C(=O)N1
inactive: [1] 6.65% | [2] 29.4% | [3] 31.3% | [4] 1.5% | [5] 26.1% | [6] 19.8%

Cc1[nH]c(N)nc(=S)c1CCC(C)C
inactive: [1] -16.6% | [2] -9.7% | [3] -1.05% | [4] -100% | [5] -1.55% | [6] 17.2%

O=c1[nH]c(=O)c2[nH]cnc2[nH]1
inactive: [1] 8.05% | [2] -6% | [3] 5.9% | [4] 2.55% | [5] 9.9% | [6] 9.75%

O=C(O)C1CC1Br (stereo not drawn)
inactive: [1] 9.15% | [2] -15.3% | [3] -3.65% | [4] -14.4% | [5] 2.45% | [6] 5.8%

COc1cccc2c1C(=O)C1(O)CCCCC21 (stereo not drawn)
inactive: [1] -55.8% | [2] -41.6% | [3] -65.3% | [4] -21.4% | [5] -59.5% | [6] -25.7%

COC(=O)C(Cc1[nH]c(N=Nc2ccc(Br)cc2)nc1N=Nc1ccc(Br)cc1)NC(C)=O (stereo not drawn)
inactive: [1] 43% | [2] -1% | [3] 27.1% | [4] -11.1% | [5] -3.55% | [6] -5.25%

O=[N+]([O-])C(/C=C(\Cl)[N+](=O)[O-])=C1Nc2ccccc2N1
inactive: [1] 29.9% | [2] 45.1% | [3] 57.2% | [4] 19.4% | [5] 21.1% | [6] 50.5%

O=C(CCCCCCCCC(=O)c1ccc2ccccc2c1O)c1ccc2ccccc2c1O
inactive: [1] -24.4% | [2] -22.1% | [3] -12.8% | [4] 15% | [5] -10.4% | [6] -11.8%

BrC1c2ccccc2-c2nc3ccccc3nc21 (stereo not drawn)
inactive: [1] 11.2% | [2] 4.6% | [3] 1.6% | [4] 56.2% | [5] 17.1% | [6] 29.9%

CCCOC(=O)/C=C/c1ccc(OC)cc1
inactive: [1] -10.7% | [2] -18.9% | [3] -16.1% | [4] -12.2% | [5] -14.4% | [6] -27.4%

O=C(O)/C=C(\Br)C(=O)O
inactive: [1] 16.1% | [2] -4.1% | [3] -1% | [4] -11.4% | [5] -5.4% | [6] 5.3%

CCNC(=O)NCc1cccc2ccccc12
inactive: [1] -0.05% | [2] -8.15% | [3] -7.15% | [4] -74.2% | [5] 5.15% | [6] -1.6%
